Bioassay records from PubChem BioAssay.
In the library only some 3.4% were active in any assay of this set; here they are far more common.
PAX8 inh HTS = inhibitors of PAX8 transcriptional activity in RMG-I cells. RMG-I TPO-luciferase reporter, SteadyGlo, 24 h. inhibition, % at 12.6 µM. 1.2% of 360,000 active. AID 652154;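 active means mean replicate inhibition at least 60% with every replicate also reaching 60%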;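 further: luciferase light reporting Pax8 driven TPO promoter activity; plate controls were median of neutral control wells for no effect and mitoxantrone controls for full effect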
LGR2 antag = Drosophila LGR2 receptor signaling inhibition; HEK293 LGR2, CRE-luciferase, bursicon-stimulated, 4 h; inhibition, % at 9.99 µM; 0.35% of 380,000 active; AID 720647;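 active means drop in luminescence signal, shown as inhibition above about 50% in the replicate tests, limit read from the data, passing the limit was not always enough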;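 further: agonist challenge used bursicon conditioned medium at about half maximal strength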
SIRT5 inh = blocks human SIRT5 desuccinylation of peptide; Purified SirT5, succinyl-peptide AMC, trypsin-coupled fluorescence; inhibition, % at 15 µM; 1.1% of 330,000 active; Q9NXA8; in the data active means inhibition above about 15%
Target sequence (Q9NXA8 whole entry, looked up): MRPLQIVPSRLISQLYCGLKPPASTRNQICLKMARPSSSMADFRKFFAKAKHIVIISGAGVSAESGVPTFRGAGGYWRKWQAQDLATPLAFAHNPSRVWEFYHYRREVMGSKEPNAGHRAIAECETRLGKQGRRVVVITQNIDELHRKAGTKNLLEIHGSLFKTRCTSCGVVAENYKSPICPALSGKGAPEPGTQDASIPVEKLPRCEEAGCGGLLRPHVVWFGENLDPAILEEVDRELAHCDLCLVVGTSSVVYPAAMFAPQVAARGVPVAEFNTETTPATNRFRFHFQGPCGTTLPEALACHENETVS
EWS-Fli block = EWS/Fli transcriptional activity inhibition. inhibition, % at 12.6 µM. 0.67% of 350,000 active. A673 NR0B1-luciferase reporter, viability-normalised;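 active means mean inhibition of at least 50% after viability correction, with every replicate also passing that limit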;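 further: firefly luciferase signal divided by Alamar Blue viability fluorescence both relative to DMSO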
PGC1a acetyl inh = lowers PGC1a acetylation signal in U2OS cells; AlphaScreen anti-acetyl-lysine; with virally co-expressed GCN5 acetyltransferase; inhibition, % at 15.6 µM; 0.17% of 350,000 active;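 active means every replicate shows inhibition of at least 40%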;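 further: 0% = neutral control wells and 100% = positive control wells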
rRNA inh HTS = inhibits bacterial ribosomal RNA function over humanized ribosomes; GFP signal change (wild-type ribosome), % (test concentration not listed); E. coli WT GFP vs humanized-ribosome RFP mutants, fluorescence, 24 h; active compounds read low; DMSO median 0, no signal -100; AID 720706; 1.6% of 350,000 active;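 active means significant combined selectivity score with lowered wild-type GFP, culture density cut under 30%, mutant RFP and density less affected; inactive means any of these conditions unmet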
Starred values were filed as active, the others as inactive; ? = inconclusive; . = not tested or not shown; ! = not active in a repeat.

SMILES	PAX8 inh HTS	LGR2 antag	SIRT5 inh	EWS-Fli block	PGC1a acetyl inh	rRNA inh HTS
CCN1CCN(Cc2ccc(NC(=O)c3cc(NC(=O)c4cc(-c5ccc(OC)cc5)n[nH]4)cc(OC)c3)cc2C(F)(F)F)CC1	?	2.2	.	51.4*	-14.1	-36.0
C[C@H](CO)N1C[C@H](C)[C@@H](CN(C)C(=O)Nc2cccc3ccccc23)Oc2ccc(NC(=O)Nc3ccc4c(c3)OCO4)cc2CC1=O	73.5*	-7.6	6.7	11.9	-5.1	-6.8
Cc1ccc(SC2=C[C@@]3(O)CC[C@@H](O)[C@@](Sc4ccc(C)cc4)(C2=O)[C@H]3O)cc1	5.7	7.2	.	-4.5	.	-25.2*
Cc1noc(C)c1NC(=O)N(C)C[C@@H]1Oc2c(NC(=O)Nc3cccc4ccccc34)cccc2C(=O)N([C@@H](C)CO)C[C@H]1C	.	-4.7	3.0	3.1	-0.7	-3.8
CC1C/C(=C/c2cccs2)C(=O)/C(=C/c2cccs2)C1 (stereo not drawn)	71.6*	2.4	-3.2	0.9	.	-2.6
CCOc1cccc(NC(=O)/C(C#N)=C\c2cn(CC(=O)O)c3ccccc23)c1	-19.3	20.1	3.6	6.8	-6.5	-29.0
C[C@H]1CN([C@@H](C)CO)C(=O)c2cccc(NS(=O)(=O)c3ccc(F)cc3)c2O[C@H]1CN(C)C(=O)Nc1cccc2ccccc12	.	0.6	1.2	6.9	-1.6	1.1
CC(=O)Nc1cccc2c1O[C@@H](CN(C)C)[C@@H](C)CN(C)C2=O	.	.	.	.	.	-0.2
C[C@H](CO)N1C[C@H](C)[C@H](CN(C)S(=O)(=O)c2ccc(Cl)cc2)Oc2ccc(NC(=O)NC3CCCCC3)cc2CC1=O	30.2	9.7	.	-1.2	9.2	-0.6
Nc1nc(F)nc2c1ncn2[C@@H]1O[C@H](CO)[C@@H](O)[C@@H]1O	59.8	0.0	8.0	16.2	-14.1	.
CC(C)NC(=O)N(C)C[C@H]1OCCCC[C@@H](C)Oc2ccc(NC(=O)c3ccccc3)cc2C(=O)N([C@H](C)CO)C[C@@H]1C	2.0	-10.5	0.4	.	-3.1	-0.8
CSc1nsc(N/N=C/c2ccccc2)c1C#N	-99.6	-27.5	4.2	-48.7	-1.4	-22.5*
O=C(O)c1ccc(NC(=O)c2cccc(C(=O)Nc3ccc(C(=O)O)cc3)c2)cc1	8.3	-26.8	33.1*	4.3	.	-1.8
CCOc1ccc(NC(=O)/C(C#N)=C/c2cn(CC(=O)O)c3ccccc23)cc1	8.2	.	4.4	15.3	0.2	-25.7*
CN(C)c1ccc(/C=C2\SC(=O)N(CCc3nnc(N)s3)C2=O)cc1	50.0	89.2*	-1.7	82.3*	5.4	-10.1
CC[C@@H]1CC=CC[C@@H](C)Oc2ccccc2C(=O)N(C)[C@@H](C(C)C)C(=O)N1 (mixture of isomers)	.	.	.	.	.	1.4
CCc1ccc2oc(-c3ccc(OC)cc3)cc(=Nc3cccc(C(=O)O)c3)c2c1	12.5	84.0*	-18.3	18.9	2.1	-26.9
CCCC(=O)Nc1ccc2c(c1)C(=O)N(C)[C@@H]1CC[C@@H](CC(=O)Nc3ccccc3)O[C@H]1CO2	-13.7	-2.8	2.2	-2.9	-2.5	-1.7
Cc1c(C(=O)O)oc2ccc(S(=O)(=O)NC3CCCCCCC3)cc12	21.5	-0.3	0.6	5.2	.	-28.8*
CCC(=O)Nc1ccc2c(c1)C(=O)N(C)C[C@@H](OC)[C@@H](C)CN(CCC(F)(F)F)[C@H](C)CO2	-6.6	4.4	16.4*	2.1	-4.5	0.5
C[C@@H]1CN([C@@H](C)CO)C(=O)c2cc(NC(=O)NC3CCCCC3)ccc2O[C@@H](C)CCCCO[C@H]1CN(C)C(=O)CCC(F)(F)F	.	0.3	-3.3	3.4	0.2	-0.6
O=C(COC(=O)c1cc(=O)[nH]c2ccccc12)NC1CCCC1	7.6	-3.1	25.2*	17.4	3.2	9.4
COc1ccccc1C(C[N+](=O)[O-])c1c(N)n(C)c(=O)n(C)c1=O (stereo not drawn)	64.1*	68.9*	-0.4	22.6	-27.4	-33.5*
COc1ccc(CN(C)C[C@H]2OCCCC[C@H](C)Oc3ccc(NS(=O)(=O)c4ccc(Cl)cc4)cc3C(=O)N([C@H](C)CO)C[C@H]2C)cc1	64.8*	8.1	5.9	11.9	-16.5	-27.5
COc1ccc2cc(C(=O)C3CCCN(C(=O)C4=NN(C)C(=O)CC4)C3)ccc2c1 (stereo not drawn)	-45.8	8.9	-28.8	.	-0.5	-25.6*
SMILES	PAX8 inh HTS	LGR2 antag	SIRT5 inh	EWS-Fli block	PGC1a acetyl inh	rRNA inh HTS
CCN1CCN(Cc2ccc(NC(=O)c3cc(NC(=O)c4cc5cccc(OC)c5o4)cc(OC)c3)cc2C(F)(F)F)CC1	89.7*!	12.2	1.9	53.4*!	-33.5	-26.8
Cc1ccnc2ccc(SC(F)(F)F)cc12	86.7*	-10.2	1.4	7.9	12.7	8.8
COC(=O)C1(Cc2cc(-c3ccc(OC)cc3OC)no2)CCN(C(=O)OC(C)(C)C)CC1	2.8	-11.8	33.8*	-20.0	-11.5	-14.1
CC(=O)N(C)C[C@H]1Oc2ccc(N)cc2C(=O)N(C)C[C@H]1C	.	.	.	.	.	2.8
CCn1cc(CN2CCCC(C(=O)c3ccc(-c4ccccc4)c(F)c3)C2)cn1 (stereo not drawn)	19.0	6.5	-1.1	8.2	-2.5	-12.7
CCOC(=O)c1c(NC(=O)C(NCCN(C)C)c2ccccc2)sc2c1CCCC2 (stereo not drawn)	38.2	2.6	-2.1	58.9*	.	-37.6
O=C(Cc1cccc(NC(=O)C2CCCN(C(=O)C3CCCCC3)C2)c1)Nc1cccc(C(=O)N2CCOCC2)c1 (stereo not drawn)	-7.0	-7.9	-0.5	-12.7	-9.1	7.3
O=C(CCc1nc2ccccc2s1)OCC(=O)c1ccccc1	-13.3	-7.4	-1.6	-8.5	.	-19.9*
Cc1ccccc1NNC(N)=S	4.4	1.5	-1.6	7.3	-1.9	10.1
COc1cccc(C2C(C#N)=C(N)Oc3cc(N)ccc32)c1OC (stereo not drawn)	-0.6	-7.5	.	.	3.1	.
O=C(Nc1ccc(C(=O)OC[C@@H]2CCCN3CCCC[C@H]23)cc1)c1cccc(Br)c1	38.7	7.4	3.7	0.1	.	-44.0*
CN(C)c1ccc2c(c1)[C@@H]1C[C@H](CC(=O)NCc3ccc(Oc4ccccc4)cc3)O[C@H](CO)[C@@H]1O2	16.6	7.2	4.5	15.0	-7.1	-6.6
CC(C)[C@H]1C(=O)N[C@@H](c2ccc3c(c2)OCO3)CC=CC[C@H](C)Oc2ccccc2C(=O)N1C (mixture of isomers)	.	.	.	.	.	-2.6
C[C@@H]1CN([C@@H](C)CO)C(=O)c2cc(C#C[C@@H](C)O)cnc2O[C@H]1CN(C)C(=O)Nc1ccc(C(F)(F)F)cc1	8.2	10.3	-1.3	-6.0	6.3	2.5
CN(C)c1ccc(C(=S)Nc2ccccc2)cc1	-50.3	.	-1.2	-5.1	.	1.3
C/C=C/c1ccc([C@@H]2[C@H](CO)N(C(=O)CC)[C@H]2CNC(=O)CC2CC2)cc1	-9.7	4.0	.	-1.3	-4.6	-0.6
COc1cccc(NC(=O)Nc2nc(-c3ccc(OC)c(OC)c3)cs2)c1	104.5*	?	0.9	64.6*	.	5.1
CO[C@@H](CN(C)C(=O)C1CC1)[C@H](C)CN(C(=O)Nc1ccc(C(F)(F)F)cc1)[C@@H](C)CO	5.8	-5.2	?	-1.5	4.5	-62.5
CCOC(=O)c1cc(C)n(CCc2ccccc2)c1C	.	.	.	.	2.5	.
C=CCOC(=O)C1=C[C@H](c2coc3ccccc3c2=O)C[C@H](OCc2ccc(CO)cc2)O1	1.0	1.4	1.4	-11.0	-2.7	-21.0*
NC(=O)C1=C[C@H](c2coc3ccccc3c2=O)C[C@H](OCCCCO)O1	16.6	.	-6.5	-60.8	.	4.2
